# PubChem BioAssay (NCATS)
# Results filed as inconclusive are left out. Entries that show only a call come without a potency. Unmarked numbers belong to inactive results. Activity calls are given as the source filed them. The call rests on the fitted dose curve; in most records, active means well fitted curve in the direction sought with a large enough effect; inconclusive means small, poorly fitted or top-dose-only effect, or another doubt; inactive means no such curve, though single readings can be large; an effect the other way counts as inactive or inconclusive.
# Tests used:
# [1] = target: Rap guanine nucleotide exchange factor 3 (Homo sapiens) (UniProt O95398); assay: Confirmatory qHTS for antagonist of cAMP-regulated guanine nucleotide exchange factor 3 (EPAC1) (AID 1645880); further: nearly all actives have a fitted effect of over 55% in size; further: potency means the concentration at half of the fitted maximal effect
# Chain of Rap guanine nucleotide exchange factor 3 (Homo sapiens) (O95398 whole entry, looked up): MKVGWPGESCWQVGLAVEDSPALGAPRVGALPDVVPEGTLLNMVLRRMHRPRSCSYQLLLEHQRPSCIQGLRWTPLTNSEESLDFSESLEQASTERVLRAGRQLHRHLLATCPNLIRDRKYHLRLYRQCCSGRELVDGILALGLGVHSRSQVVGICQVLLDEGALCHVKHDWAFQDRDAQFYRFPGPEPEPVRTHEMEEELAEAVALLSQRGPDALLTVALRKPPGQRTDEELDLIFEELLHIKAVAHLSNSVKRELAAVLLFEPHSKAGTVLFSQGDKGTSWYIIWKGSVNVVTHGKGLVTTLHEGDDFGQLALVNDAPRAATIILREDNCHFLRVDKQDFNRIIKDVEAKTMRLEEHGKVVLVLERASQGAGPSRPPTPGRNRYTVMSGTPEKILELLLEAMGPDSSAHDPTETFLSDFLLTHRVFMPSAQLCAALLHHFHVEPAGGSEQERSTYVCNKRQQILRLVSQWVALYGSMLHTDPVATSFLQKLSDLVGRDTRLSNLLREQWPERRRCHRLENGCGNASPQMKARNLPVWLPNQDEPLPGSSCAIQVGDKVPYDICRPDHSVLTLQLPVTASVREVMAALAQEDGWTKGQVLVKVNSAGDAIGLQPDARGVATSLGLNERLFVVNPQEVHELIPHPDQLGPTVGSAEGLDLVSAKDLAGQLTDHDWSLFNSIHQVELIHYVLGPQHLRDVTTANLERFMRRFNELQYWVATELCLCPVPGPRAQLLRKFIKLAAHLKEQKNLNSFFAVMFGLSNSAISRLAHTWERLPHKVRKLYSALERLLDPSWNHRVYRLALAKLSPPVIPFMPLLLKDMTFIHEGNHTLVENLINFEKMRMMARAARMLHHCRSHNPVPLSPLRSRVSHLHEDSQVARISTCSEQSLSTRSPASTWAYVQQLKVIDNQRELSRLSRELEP
# How it was run: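 Released BODIPY-GDP fluoresces less than Rap1-bound BODIPY-GDP; the signal is followed at 480/540 nm at 5-min intervals over 30 min, after 5 min at room temperature. Reactions contain 100 nM EPAC1, 250 nM RAP1B-BODIPY-GDP and 50 uM GDP; results are normalized to ATA and DMSO.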
# [2] = target: Rap guanine nucleotide exchange factor 3 (Homo sapiens) (UniProt O95398); assay: Confirmatory qHTS for agonist of cAMP-regulated guanine nucleotide exchange factor 3 (EPAC1) (AID 1645881); further: nearly all actives have a fitted effect of over 75% in size; further: potency means the concentration at half of the fitted maximal effect;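 on activation: EPAC1 catalysed release of BODIPY-GDP from Rap1B seen as fluorescence loss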
# [3] = target: Rap guanine nucleotide exchange factor 4 (Homo sapiens) (UniProt Q8WZA2); assay: Confirmatory qHTS for agonist of cAMP-regulated guanine nucleotide exchange factor 4 (EPAC2) (AID 1645884);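 further: nucleotide exchange releases bodipy-GDP from Rap1 and this lowers its fluorescence; nearly all actives have a fitted effect of over 65% in size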; further: potency means the concentration at half of the fitted maximal effect
# Chain of Rap guanine nucleotide exchange factor 4 (Homo sapiens) (Q8WZA2 whole entry, looked up): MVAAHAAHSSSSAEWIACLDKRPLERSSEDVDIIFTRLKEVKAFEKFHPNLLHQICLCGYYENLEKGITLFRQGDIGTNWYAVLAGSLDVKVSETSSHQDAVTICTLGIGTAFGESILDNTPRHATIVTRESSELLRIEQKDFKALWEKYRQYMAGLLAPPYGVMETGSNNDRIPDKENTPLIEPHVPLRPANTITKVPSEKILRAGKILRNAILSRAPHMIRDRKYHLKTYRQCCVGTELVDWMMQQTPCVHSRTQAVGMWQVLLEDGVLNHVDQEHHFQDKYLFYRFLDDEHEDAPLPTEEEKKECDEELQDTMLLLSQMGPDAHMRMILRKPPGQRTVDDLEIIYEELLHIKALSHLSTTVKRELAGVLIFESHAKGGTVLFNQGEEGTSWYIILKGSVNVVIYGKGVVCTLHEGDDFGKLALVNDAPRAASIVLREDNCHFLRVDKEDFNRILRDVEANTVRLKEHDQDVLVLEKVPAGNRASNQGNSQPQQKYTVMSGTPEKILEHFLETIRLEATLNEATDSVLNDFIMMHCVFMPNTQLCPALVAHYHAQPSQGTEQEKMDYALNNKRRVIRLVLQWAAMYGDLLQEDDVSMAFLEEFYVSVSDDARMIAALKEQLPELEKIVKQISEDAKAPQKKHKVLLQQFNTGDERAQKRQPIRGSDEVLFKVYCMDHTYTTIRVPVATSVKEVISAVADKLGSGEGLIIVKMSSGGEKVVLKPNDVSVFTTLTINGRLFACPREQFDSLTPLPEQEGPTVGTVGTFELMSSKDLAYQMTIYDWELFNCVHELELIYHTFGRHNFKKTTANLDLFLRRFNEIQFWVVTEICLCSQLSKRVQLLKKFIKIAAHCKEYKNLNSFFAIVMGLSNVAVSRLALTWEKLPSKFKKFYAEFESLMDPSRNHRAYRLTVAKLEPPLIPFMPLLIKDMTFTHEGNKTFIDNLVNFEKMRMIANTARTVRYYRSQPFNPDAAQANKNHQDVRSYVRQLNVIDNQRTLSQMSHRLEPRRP
# [4] = target: Rap guanine nucleotide exchange factor 4 (Homo sapiens) (UniProt Q8WZA2); assay: Confirmatory qHTS for antagonist of cAMP-regulated guanine nucleotide exchange factor 4 (EPAC2) (AID 1645885); further: nearly all actives have a fitted effect of over 25% in size; further: potency means the concentration at half of the fitted maximal effect
# [5] = target: Rap guanine nucleotide exchange factor 3 (Homo sapiens) (UniProt O95398); assay: Counterscreen qHTS for antagonist of cAMP-regulated guanine nucleotide exchange factor 3 (EPAC1) (AID 1645888)
# How it was run: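 Measured: fluorescence of BODIPY-GDP bound to Rap1B, which falls as exchange proceeds. Conditions include 50 uM competing GDP, 5 and 30 min reads, and a later cAMP challenge for antagonist detection.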
Compound,Potency [1],Potency [2],Potency [3],Potency [4],Potency [5],outcome [4],activation [3],"activity change, negative = inhibition [5]"
O=C1CC(=O)N(CCc2ccccc2)C(=O)N1CCc1ccccc1,inactive,inactive,inactive,inactive,inactive,,,
CCOC(=O)C1=C(CSc2nc3ccccc3s2)NC(=O)NC1c1ccc(OC)cc1 (stereo not given),inactive,inactive,inactive,,inactive,inactive; activator; fitted 0.12 uM [at 12.7 µM],,
Cc1ccc(C)n1-c1c(C(=O)NCCC(C)C)sc2ncccc12,inactive,inactive,inactive,inactive,inactive,,,
N#C/C(=C\c1ccc(O)c([N+](=O)[O-])c1)c1nc2ccccc2s1,33.8 µM (active),inactive,inactive,inactive,inactive,,,
Cc1ccc(C(=O)Nc2sc(C)c(C)c2C(=O)c2ccccc2)cc1,inactive,inactive,,inactive,,,"4.34% [at 17.1 µM, percent relative to cAMP agonist control]",-1.59% [at 30.8 µM]
CCCC1C2CN(C(C)C)CC=C2C(C#N)=C(N)C1(C#N)C#N (stereo not given),37.9 µM (active),35.5 µM (active),56.2 µM (active),33.8 µM (active),inactive,,,
CCCCOc1ccccc1NC(=O)Cn1c(-c2cncs2)nc2ccccc21,inactive,inactive,inactive,inactive,inactive,,,
CCc1ccccc1C1=CC(=O)C[C@H](c2ccc(OC)cc2)C1,inactive,inactive,inactive,inactive,inactive,,,
C=CCSc1nc2ccccc2c(=O)n1C1CCOC(C)(C)C1 (stereo not given),inactive,inactive,inactive,inactive,inactive,,,
CCCN1CCN(S(=O)(=O)c2ccc3c(c2)NC(=O)C(C)C(=O)N3)CC1 (stereo not given),inactive,inactive,inactive,inactive,inactive,,,
COc1cccc(CNC(=O)CCC(=O)N2CC(C)Sc3ccccc32)c1 (stereo not given),inactive,inactive,inactive,inactive,inactive,,,
CCOc1cc(/C=C2\C(=N)N3N=C(S(C)(=O)=O)SC3=NC2=O)ccc1OCCOc1cccc(OC)c1,19 µM (active),inactive,inactive,inactive,inactive,,,
COc1ccc(C(=O)c2c(-c3ccc(OC)cc3)oc3ccccc23)cc1,inactive,inactive,inactive,15.1 µM (active),inactive,,,
Cc1ccccc1C(=O)NCC(=O)N1CCN(c2ccccn2)CC1,inactive,inactive,,inactive,,,"9.91% [at 17.1 µM, percent relative to cAMP agonist control]",-4.53% [at 30.8 µM]
CCOC(=O)COc1ccc(Br)cc1/C=C\c1[nH]c(=O)[nH]c(=O)c1[N+](=O)[O-],20 µM (active),inactive,,inactive,,,"4.81% [at 17.1 µM, percent relative to cAMP agonist control]",-24.7% [at 30.8 µM]
Cc1[nH]c2ccccc2c1C(c1ccccc1)c1cccs1 (stereo not given),inactive,inactive,inactive,inactive,inactive,,,
Cc1cccc(Cc2cnc(N3C(=N)SC(c4ccccc4)C3=O)s2)c1 (stereo not given),inactive,inactive,inactive,inactive,inactive,,,
CN(C)S(=O)(=O)c1cccc(-c2nn(-c3ccccc3)cc2/C=C2\SC(=S)NC2=O)c1,21.3 µM (active),inactive,inactive,42.6 µM (active),inactive,,,
CC(=NNC(=O)c1ccccc1N)c1ccccc1O,2.51 µM (active),inactive,,inactive,,,"0.484% [at 17.1 µM, percent relative to cAMP agonist control]",-1.34% [at 30.8 µM]
COc1ccc(NC(=O)c2c(-c3ccccc3)c(-c3ccccc3)nn(C)c2=O)cc1OC,inactive,inactive,inactive,inactive,inactive,,,
CCC1CCCCN1CCCNC(=O)c1csc2c1CCCCC2 (stereo not given),inactive,inactive,inactive,inactive,inactive,,,
CCCNC(=O)c1ccc2c(=O)c(O)c(-c3ccsc3)[nH]c2c1,inactive,inactive,,inactive,,,"-5.87% [at 17.1 µM, percent relative to cAMP agonist control]",-0.0367% [at 30.8 µM]
Cc1cccc(NC(=O)Cn2c(O)c(N=NC(=O)c3ccncc3)c3ccccc32)c1,inactive,inactive,inactive,inactive,inactive,,,

Compound,Potency [1],Potency [2],Potency [3],Potency [4],Potency [5],outcome [4],activation [3],"activity change, negative = inhibition [5]"
CN(CCC#N)C(=O)COC(=O)c1c2c(nc3ccccc13)/C(=C/c1ccco1)CC2,3.55 µM (active),inactive,,inactive,,,"-0.614% [at 17.1 µM, percent relative to cAMP agonist control]",-6.16% [at 30.8 µM]
COc1ccc(C(=O)N(Cc2ccccc2)c2cccc(C)c2)c(OC)c1OC,inactive,inactive,inactive,inactive,inactive,,,
O=C(/C=C/c1ccccc1)c1cc(Br)ccc(=O)c1O,12 µM (active),inactive,inactive,inactive,inactive,,,
COc1ccc(/C=N/NC(=O)c2cccnc2)cc1CN1CCCc2ccccc21,inactive,inactive,inactive,inactive,inactive,,,
O=C(c1ccccc1)N1CCN(CCc2ccccn2)CC1,inactive,inactive,inactive,,inactive,inactive [at 12.7 µM],,
COCC(=O)Oc1c(Sc2ccc(C)cc2)c(C)nn1C(C)(C)C,inactive,inactive,inactive,inactive,inactive,,,
N#CC1=C(N)SC(N)=C(C#N)C1c1cccc(Oc2ccccc2)c1,67.5 µM (active),inactive,inactive,inactive,inactive,,,
COc1cc(/C=C/C(=O)OCC(=O)Nc2oc(C)c3c(C)n[nH]c(=O)c23)ccc1OC(F)F,inactive,inactive,inactive,inactive,inactive,,,
CCOC(=O)c1ccccc1-c1csc(NS(=O)(=O)c2ccc(Cl)cc2)n1,31.6 µM (active),inactive,,inactive,,,"4% [at 17.1 µM, percent relative to cAMP agonist control]",-28.7% [at 30.8 µM]
Nn1cnnc1N/N=C/c1ccc(Cl)c([N+](=O)[O-])c1,inactive,inactive,inactive,inactive,inactive,,,
Cc1ccc(C)c(S(=O)(=O)N2CCN(C(=O)CCCc3c[nH]c4ccccc34)CC2)c1,inactive,inactive,,inactive,,,"2.96% [at 17.1 µM, percent relative to cAMP agonist control]",-6.79% [at 30.8 µM]
CC(C)(C)[C@H](N)C(=O)N[C@H]1CCC2C3CC=C4C[C@@H](O)CC[C@]4(C)C3CC[C@@]21C (stereo not given in full),inactive,inactive,,inactive,,,"3.5% [at 17.1 µM, percent relative to cAMP agonist control]",-9.07% [at 30.8 µM]
COc1ccc(/C=C2/SC(=S)N(c3ccc(S(=O)(=O)Nc4nccs4)cc3)C2=O)cc1,33.8 µM (active),inactive,inactive,inactive,inactive,,,
O=C(CCN1C(=O)/C(=C/c2cccs2)SC1=S)Nc1ccc(C(=O)O)c(O)c1,79.4 µM (active),inactive,,inactive,,,"0.91% [at 17.1 µM, percent relative to cAMP agonist control]",19.6% [at 30.8 µM]
CCOC(=O)C1=C(C)Nc2nnnn2C1c1ccc(OC)c(Br)c1 (stereo not given),inactive,inactive,,inactive,,,"8.47% [at 17.1 µM, percent relative to cAMP agonist control]",1.39% [at 30.8 µM]
O=C(/C=C/c1ccco1)NC(=S)Nc1cccc([N+](=O)[O-])c1,20 µM (active),inactive,,inactive,,,"7.76% [at 17.1 µM, percent relative to cAMP agonist control]",-9.95% [at 30.8 µM]
CN1N=C(C(C)(C)C)CC1=O,inactive,inactive,inactive,inactive,inactive,,,
Cc1ccc(-c2cc([C@H]3[C@@H]4C=CCC[C@@]4(C)C(=O)N3Cc3ccccc3)ccc2F)cc1,inactive,inactive,,inactive,,,"-2.1% [at 17.1 µM, percent relative to cAMP agonist control]",-9.39% [at 30.8 µM]
CCCn1c(CN2CCN(C(=O)c3ccco3)CC2)nc2c1c(=O)n(C)c(=O)n2C,inactive,inactive,inactive,10.7 µM (active),inactive,,,
CCCCn1c(CN2CCOCC2)nc2c1c(=O)n(C)c(=O)n2C,inactive,inactive,inactive,inactive,inactive,,,
O=C1C(Cl)=C(NC(=O)c2ccccc2)C(=O)C(Cl)=C1NC(=O)c1ccccc1,inactive,inactive,inactive,inactive,inactive,,,
Cc1ccc(NC(=O)Cn2nc(C)c3nn(-c4ccc(Cl)cc4)c(C)c3c2=O)cc1F,inactive,inactive,inactive,inactive,inactive,,,
CS(=O)(=O)N1N=C(c2ccco2)CC1c1ccc(Cl)cc1Cl (stereo not given),inactive,inactive,,inactive,,,"0.361% [at 17.1 µM, percent relative to cAMP agonist control]",3.91% [at 30.8 µM]
